Residual activity data for 35 molecules are collected here from ChEMBL document CHEMBL2218924, “A broad activity screen in support of a chemogenomic map for kinase signalling research and drug discovery” (Biochem J, 2013).

For one assay, the target named is T1, Tyrosine-protein kinase ZAP-70 (Homo sapiens) (UniProt P43403).
T1 sequence (whole entry): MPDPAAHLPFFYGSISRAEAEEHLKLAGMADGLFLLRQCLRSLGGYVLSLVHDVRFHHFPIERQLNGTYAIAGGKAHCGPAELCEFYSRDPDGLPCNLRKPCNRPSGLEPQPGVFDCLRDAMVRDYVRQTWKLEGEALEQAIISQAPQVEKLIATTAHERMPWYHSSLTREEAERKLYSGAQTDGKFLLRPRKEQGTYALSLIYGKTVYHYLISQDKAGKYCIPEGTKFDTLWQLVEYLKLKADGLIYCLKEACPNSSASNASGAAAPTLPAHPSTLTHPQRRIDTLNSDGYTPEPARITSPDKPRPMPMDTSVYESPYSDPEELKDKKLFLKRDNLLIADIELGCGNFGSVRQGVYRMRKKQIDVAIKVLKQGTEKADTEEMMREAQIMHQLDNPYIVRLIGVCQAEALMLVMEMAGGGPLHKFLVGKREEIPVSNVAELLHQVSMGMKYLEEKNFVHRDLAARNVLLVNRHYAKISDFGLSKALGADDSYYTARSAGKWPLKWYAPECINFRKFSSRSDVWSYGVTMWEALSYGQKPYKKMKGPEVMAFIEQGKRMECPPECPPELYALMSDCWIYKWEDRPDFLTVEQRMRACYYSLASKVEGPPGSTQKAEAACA
To be noted: at 10 µM.
The term residual activity denotes the signal under treatment as a percentage of the control signal. As to `O=C1Nc2cc(Br)ccc2/C1=C1/Nc2ccccc2/C1=N\O`, the residual activity stood at 95%.
Regarding `NC(=O)c1ccc(-c2nc(-c3ccc4c(c3)OCCO4)c(-c3ccccn3)[nH]2)cc1`, the residual activity amounted to 86%.
The same measure, in the same setting: as for `O=[N+]([O-])c1ccc(-c2nc(-c3ccc(F)cc3)c(-c3ccncc3)[nH]2)cc1`, the figure is 122%.
Same read-out and setting: under `CO[C@H]1[C@@H](OC)C[C@H](C)[C@@H](OC)C2=CC(=O)C=C(NC(=O)/C(C)=C/C=C/[C@H](OC)[C@@H](OC(N)=O)/C(C)=C/[C@@H]1C)C2=O` stands 112%; under `COc1ccc(CNc2nc(N(CCO)CCO)nc3c2ncn3C(C)C)cc1`, 88%.
Same read-out and setting: under `COc1cc2ncnc(Nc3ccc(O)c(Br)c3)c2cc1OC` stands 105%; under `COc1ccc(OC)c2c(=S)c3ccccc3[nH]c12`, 88%.
As to `Cn1c2ccccc2c2c3c(c4c5ccccc5n(CCC#N)c4c21)CNC3=O`, the residual activity was 111%.
The same measure, in the same setting: as for `CC#CC(=O)Nc1cc2c(Nc3ccc(F)c(Cl)c3)ncnc2cn1`, the figure is 100%; as for `Oc1ccc(-c2nc(-c3ccc(F)cc3)c(-c3ccncc3)[nH]2)cc1`, 119%.
Take `Fc1ccc(-c2nc3n(c2-c2ccncc2)CCS3)cc1`: the residual activity amounted to 124%.
Take `O=C(Nc1cccc(Nc2cc(Nc3cccc(C(F)(F)F)c3)ncn2)c1)C1CC1`: the residual activity was determined as 101%.
Still for that read-out and setting: under `COc1cc2ncnc(Nc3ccc(Oc4ccccc4)cc3)c2cc1OC` stands 114%; under `O=C1NC(=O)c2c1c1c3ccccc3[nH]c1n1cncc21`, 102%; under `Nc1n[nH]c2nnc(-c3c(-c4ccccc4)nn4ccccc34)cc12`, 81%.
As to `CC(C)(C)n1nc(Cc2cccc3ccccc23)c2c(N)ncnc21`, the residual activity came to 110%.
On the same count and under the same terms, as for `O=C(Nc1ccc(Cl)cc1)c1ccccc1NCc1ccncc1`, the figure is 142%; as for `NC(=O)Nc1sc(-c2ccc(F)cc2)cc1C(N)=O`, 107%; as for `Cc1cc2ncc(-c3ccccc3)nc2cc1C`, 98%.
In the case of `COc1ccc2c(c1)c(C1=C(c3c[nH]c4ccccc34)C(=O)NC1=O)cn2CCCN(C)C`, the residual activity is 120%.
Still for that read-out and setting: as for `COc1cccc(-c2cc(=O)c3ccccc3o2)c1N`, the figure is 120%.
In the case of `CC(C)[C@H](CO)Nc1nc(Nc2cc(N)cc(Cl)c2)c2ncn(C(C)C)c2n1`, the residual activity was 98%.
Regarding `O=C(CCCc1ccc(-c2ccccc2F)cc1)Nc1ccc(O)cc1`, the residual activity amounted to 109%.
Consider `O=C1Nc2ccc(Br)cc2/C1=C\c1cc2c([nH]1)CCCC2`, for which the residual activity is 124%.
As to `Ic1cccc(CSc2nnc(-c3ccncc3)o2)c1`, the residual activity amounted to 102%.
Still for that read-out and setting: as for `CCC(=O)Nc1ccc2ncnc(Nc3cccc(Br)c3)c2c1`, the figure is 109%.
On the same count and under the same terms, as for `COc1ccc(C(=O)Nc2sc3c(c2C(N)=O)CCCC3)cc1OC`, the figure is 114%; as for `N#Cc1cnc2cnc(NCc3cccnc3)cc2c1Nc1ccc(F)c(Cl)c1`, 38%.
Regarding `O=C1NC(=O)c2c1c1c3ccccc3[nH]c1c1[nH]c3cc(Br)ccc3c21`, the residual activity was determined as 90%.
Same read-out and setting: as for `C[C@@H](N)[C@H]1CC[C@H](C(=O)Nc2ccncc2)CC1`, the figure is 122%.
The same measure, in the same setting: under `O=c1c2ccccc2[nH]c(=S)n1CCN1CCC(=C(c2ccc(F)cc2)c2ccc(F)cc2)CC1` stands 94%.
`Nc1ccc2ncnc(NCCc3ccc(Oc4ccccc4)cc3)c2c1`: the residual activity turned out to be 108%.
The same measure, in the same setting: under `CCOc1cc2ncnc(Nc3cccc(Br)c3)c2cc1OCC` stands 119%.

Another assay deals with RAF proto-oncogene serine/threonine-protein kinase (Homo sapiens) (UniProt P04049). To be noted: at 10 µM.
Chain of RAF proto-oncogene serine/threonine-protein kinase (Homo sapiens) (P04049 whole entry): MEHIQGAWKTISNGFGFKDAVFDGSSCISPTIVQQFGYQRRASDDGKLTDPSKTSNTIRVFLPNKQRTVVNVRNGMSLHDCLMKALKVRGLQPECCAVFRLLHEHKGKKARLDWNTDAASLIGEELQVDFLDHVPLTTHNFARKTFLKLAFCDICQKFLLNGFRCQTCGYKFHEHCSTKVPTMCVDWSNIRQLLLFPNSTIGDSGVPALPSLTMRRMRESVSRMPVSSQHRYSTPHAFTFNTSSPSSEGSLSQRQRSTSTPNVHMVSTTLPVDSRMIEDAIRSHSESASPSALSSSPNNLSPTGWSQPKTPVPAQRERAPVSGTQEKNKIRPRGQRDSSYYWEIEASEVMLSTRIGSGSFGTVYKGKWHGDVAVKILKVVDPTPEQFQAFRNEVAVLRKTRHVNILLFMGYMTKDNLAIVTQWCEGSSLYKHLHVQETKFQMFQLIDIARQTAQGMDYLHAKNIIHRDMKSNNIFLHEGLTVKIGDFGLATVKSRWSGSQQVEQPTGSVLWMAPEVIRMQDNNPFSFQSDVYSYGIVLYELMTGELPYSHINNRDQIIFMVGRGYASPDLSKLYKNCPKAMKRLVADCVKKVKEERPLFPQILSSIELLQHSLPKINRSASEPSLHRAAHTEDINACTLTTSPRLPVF
As for `CC(C)(C)c1cc(C=C(C#N)C#N)cc(Br)c1O`, the residual activity is 70%.
The same measure, in the same setting: under `Oc1ccc(-c2nc(-c3ccc(F)cc3)c(-c3ccncc3)[nH]2)cc1` stands 1%; under `CN[C@@H]1C[C@H]2O[C@@](C)([C@@H]1OC)n1c3ccccc3c3c4c(c5c6ccccc6n2c5c31)C(=O)NC4`, 99%.
